Test results reported in PubChem BioAssay AID624139 (Broad Institute, 2012).
About 220 (1.3%) of roughly 17,000 compounds were called active. This is one part of a sample in which actives are shown more often than they occur.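 The calls were made as follows: active = spot fluorescence over background significantly raised, with a chance value under 7% in all four replicate spots of the compound; inactive = the rest.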

The compounds below were run against Nuclear factor NF-kappa-B p105 subunit (Homo sapiens) (UniProt P19838) (assay: binders of NF-kB p50 subunit, primary screen, biochemical, small molecule microarray, anti-His fluorescence (AID 624139;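 also: probe protein is his-tagged human p50 processed subunit at 1 µg/ml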)). Details: anti-His fluorescence binding.
Chain of Nuclear factor NF-kappa-B p105 subunit (Homo sapiens) (P19838 1-433 limits assumed): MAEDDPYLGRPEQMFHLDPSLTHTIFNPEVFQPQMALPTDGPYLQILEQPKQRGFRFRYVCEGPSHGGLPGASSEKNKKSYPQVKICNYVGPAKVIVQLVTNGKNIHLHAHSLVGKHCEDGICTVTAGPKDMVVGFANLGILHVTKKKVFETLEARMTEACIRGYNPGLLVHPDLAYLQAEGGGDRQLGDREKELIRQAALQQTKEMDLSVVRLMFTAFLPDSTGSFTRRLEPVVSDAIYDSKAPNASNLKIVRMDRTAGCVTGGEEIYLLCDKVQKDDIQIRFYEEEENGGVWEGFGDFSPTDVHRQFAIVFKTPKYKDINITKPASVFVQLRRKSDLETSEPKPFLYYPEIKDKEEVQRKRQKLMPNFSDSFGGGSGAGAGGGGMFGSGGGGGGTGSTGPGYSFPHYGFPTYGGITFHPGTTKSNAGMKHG

SMILES	outcome
CC(C)NC(=O)N(C)C[C@@H]1OCCCC[C@@H](C)Oc2ccc(NC(=O)Nc3ccccc3)cc2C(=O)N([C@H](C)CO)C[C@@H]1C	inactive
C[C@@H]1CN([C@H](C)CO)C(=O)c2cccc(NC(=O)Nc3ccc(C(F)(F)F)cc3)c2O[C@H]1CN(C)S(=O)(=O)c1ccc(Cl)cc1	inactive
CC(C)NC(=O)Nc1ccc2c(c1)CC(=O)N([C@@H](C)CO)C[C@@H](C)[C@H](CN(C)Cc1ccc(C(F)(F)F)cc1)O2	inactive
CC1OC(Oc2cc(O)c3c(=O)c(OC4OCC(O)C(O)C4O)c(-c4ccc(O)cc4)oc3c2)C(O)C(O)C1O (stereo unspecified)	inactive
CCOC(=O)Cc1csc(NC(=O)c2sc3cccc(F)c3c2Cl)n1	inactive
C[C@@H]1CCCCO[C@H](CN(C)Cc2ccncc2)[C@H](C)CN([C@H](C)CO)C(=O)c2cc(NC(=O)Nc3ccccc3)ccc2O1	inactive
O=C1O[C@@H](c2ccccc2)[C@@H](c2ccccc2)N2[C@@H](c3ccc(OCCO)cc3)[C@]3(C(=O)Nc4ccc(C#CCCO)cc43)[C@@H](C(=O)O)[C@H]12	inactive
C[C@@H]1CN([C@@H](C)CO)C(=O)c2cc(NS(C)(=O)=O)ccc2O[C@@H](C)CCCCO[C@@H]1CN(C)S(=O)(=O)c1cn(C)cn1	inactive
C[C@@H]1CN([C@H](C)CO)C(=O)CCCn2nncc2CO[C@@H]1CN(C)C	inactive
COC(=O)c1c(CC[C@@H](CO)NC(=O)Nc2ncn[nH]2)oc(C(=O)Cc2ccccc2)c1C(=O)OC	inactive
C[C@@H]1CCCCO[C@@H](CN(C)Cc2ccncc2)[C@H](C)CN([C@H](C)CO)C(=O)c2cc(N(C)C)ccc2O1	inactive
C[C@@H]1CCCCO[C@H](CN(C)C(=O)Nc2cccc3ccccc23)[C@@H](C)CN([C@H](C)CO)C(=O)c2cc(NS(=O)(=O)c3cccs3)ccc2O1	inactive
Cc1nnc(SCc2ccc(C(=O)c3ccc(Cl)cc3)o2)n1-c1ccccc1	inactive
COc1ccc(S(=O)(=O)Nc2cccc3c2O[C@@H](CN(C)S(=O)(=O)c2ccc(F)cc2)[C@H](C)CN([C@H](C)CO)C3=O)cc1	inactive
C[C@@H]1CN([C@@H](C)CO)C(=O)c2cccc(NC(=O)c3nc4ccccc4s3)c2O[C@H]1CN(C)S(=O)(=O)c1cccs1	inactive
Cc1noc(C)c1NC(=O)Nc1ccc2c(c1)CC(=O)N([C@@H](C)CO)C[C@H](C)[C@@H](CN(C)C(=O)Nc1ccc3c(c1)OCO3)O2	inactive
CC(C)NC(=O)Nc1ccc2c(c1)C(=O)N([C@@H](C)CO)C[C@H](C)[C@@H](CN(C)C)O2	inactive
C[C@@H]1CCCCO[C@@H](CN(C)C(=O)Nc2ccc(F)cc2)[C@H](C)CN([C@@H](C)CO)C(=O)c2cc(NS(=O)(=O)c3ccccc3)ccc2O1	inactive
COc1ccc(C#Cc2ccc3c(c2)[C@]2(C(=O)N3)[C@H](C(=O)N3CCc4cc(OC)c(OC)cc4C3)[C@H]3C(=O)O[C@H](c4ccccc4)[C@H](c4ccccc4)N3[C@@H]2c2ccc(O)cc2)cc1	active
C[C@@H]1CN([C@H](C)CO)C(=O)c2cccc(NS(=O)(=O)c3cn(C)cn3)c2O[C@H]1CN(C)S(=O)(=O)c1ccc(Cl)cc1	inactive
CC(C)NC(=O)Nc1cccc2c1O[C@H](CN(C)Cc1ccccc1)[C@H](C)CN([C@H](C)CO)C2=O	inactive
Cc1noc(C)c1S(=O)(=O)Nc1ccc2c(c1)CC(=O)N([C@@H](C)CO)C[C@@H](C)[C@@H](CN(C)C(=O)Nc1ccc(C(F)(F)F)cc1)O2	inactive

SMILES	outcome
C[C@@H]1CCCCO[C@H](CN(C)C(=O)NC2CCCCC2)[C@H](C)CN([C@@H](C)CO)C(=O)c2cc(NC(=O)C3CCCCC3)ccc2O1	active
C[C@@H]1CN([C@H](C)CO)C(=O)Cc2cc(NS(=O)(=O)c3ccc(Cl)cc3)ccc2O[C@@H]1CN(C)S(=O)(=O)c1ccc(Cl)cc1	inactive
C[C@H]1CN([C@@H](C)CO)C(=O)Cc2cc(NS(C)(=O)=O)ccc2O[C@@H]1CN(C)S(=O)(=O)c1cccs1	inactive
Cc1noc(C)c1NC(=O)Nc1ccc2c(c1)C(=O)N([C@H](C)CO)C[C@H](C)[C@H](CN(C)C(=O)C1CCCCC1)OCCCC[C@@H](C)O2	inactive
C[C@H](CO)N1C[C@H](C)[C@@H](CN(C)C(=O)Nc2cccc3ccccc23)OCCCC[C@H](C)Oc2ccc(N(C)C)cc2C1=O	active
C[C@H]1CN([C@@H](C)CO)C(=O)Cc2cc(NC(=O)Nc3ccc(F)cc3)ccc2O[C@@H]1CN(C)C(=O)NC1CCCCC1	inactive
Cc1ccc(S(=O)(=O)N(C)CC(=O)Nc2cccc(C(F)(F)F)c2)cc1	inactive
O=C(N1CCCCC1)[C@@]1(CCS(=O)(=O)c2ccccc2)N=C(c2ccc(OCCCO)cc2)O[C@H]1c1ccccc1	inactive
O=C(Nc1cccc(OCC(=O)N2CCOCC2)c1)C1CCCCC1	inactive
O=C(c1ccc(F)cc1)C1CCN(CCCCc2ccccc2)CC1	inactive
CNC[C@H]1Oc2ccc(NC(=O)Nc3ccc(F)cc3)cc2C(=O)N([C@@H](C)CO)C[C@@H]1C	inactive
COC(=O)C1=C[C@@H](O)[C@@H](O)[C@H](O[C@@H]2O[C@H](CO)[C@@H](O)[C@H](O)[C@H]2OC(=O)/C=C/c2ccccc2)C1	inactive
C[C@H]1CN([C@@H](C)CO)C(=O)c2cc(NC(=O)NC3CCCCC3)ccc2O[C@@H]1CN(C)S(=O)(=O)c1cccs1	inactive
Cc1ccc(C(=O)NCCNS(=O)(=O)c2ccccc2)cc1	inactive
NC(=O)CSc1nnc(-c2ccccc2F)n1-c1ccccc1	inactive
C[C@@H]1CCCCO[C@@H](CN(C)C(=O)Nc2ccccc2)[C@@H](C)CN([C@@H](C)CO)C(=O)c2cc(N(C)C)ccc2O1	inactive
Cc1noc(C)c1S(=O)(=O)Nc1ccc2c(c1)C(=O)N([C@@H](C)CO)C[C@@H](C)[C@H](CN(C)C(=O)NC(C)C)OCCCC[C@@H](C)O2	active
C[C@@H]1CCCCO[C@H](CN(C)C(=O)CCCN(C)C)[C@H](C)CN([C@@H](C)CO)C(=O)c2cc(NS(=O)(=O)c3ccccc3)ccc2O1	inactive
O=C1CC(C(=O)Nc2cccc(C(=O)O)c2)C(c2ccccc2)O1 (stereo unspecified)	inactive
C=C(CC/C=C(\C)C(=O)O)C1(O)CC=C(C)CC1 (stereo unspecified)	inactive
C[C@H](CO)N1C[C@H](C)[C@@H](CN(C)C(=O)Nc2ccccc2)Oc2ccc(NC(=O)C3CC3)cc2CC1=O	inactive
C[C@H](CO)N1C[C@H](C)[C@@H](CN(C)Cc2ccc3c(c2)OCO3)Oc2ccc(NC(=O)Nc3ccc(F)cc3)cc2C1=O	inactive

SMILES	outcome
O=C(C1=C[C@H](c2coc3ccccc3c2=O)C[C@H](OCc2ccc(CO)cc2)O1)N1CCOCC1	inactive
C[C@H]1CCCCO[C@@H](CN(C)Cc2ccc(C(=O)O)cc2)[C@@H](C)CN([C@@H](C)CO)C(=O)c2cc(NS(C)(=O)=O)ccc2O1	inactive
C[C@@H]1CN([C@H](C)CO)C(=O)Cc2cc(NC(=O)Cc3cn(C)c4ccccc34)ccc2O[C@@H]1CN(C)Cc1ccc(C(F)(F)F)cc1	inactive
C[C@H]1CN([C@@H](C)CO)C(=O)CCCn2nncc2CO[C@@H]1CN(C)Cc1ccc(Oc2ccccc2)cc1	inactive
C[C@@H]1CCCCO[C@@H](CN(C)C)[C@@H](C)CN([C@H](C)CO)C(=O)c2cc(N(C)C)ccc2O1	inactive
COC(=O)C(CC#Cc1ccc2c(c1)[C@]1(C(=O)N2)[C@H](c2ccc(O)cc2)N2[C@H](c3ccccc3)[C@H](c3ccccc3)OC(=O)[C@H]2[C@@H]1C(=O)NC[C@H](O)c1ccccc1)C(=O)OC	inactive
C[C@@H]1CCCCO[C@H](CN(C)C(=O)CCC(F)(F)F)[C@@H](C)CN([C@@H](C)CO)C(=O)c2cc(NC(=O)c3ccncc3)ccc2O1	active
Cc1noc(C)c1S(=O)(=O)Nc1ccc2c(c1)C(=O)N([C@H](C)CO)C[C@H](C)[C@@H](CN(C)C(=O)CCC(F)(F)F)OCCCC[C@H](C)O2	inactive
C[C@@H]1CN([C@H](C)CO)C(=O)c2cc(NC(=O)Nc3ccc4c(c3)OCO4)ccc2O[C@@H]1CN(C)C(=O)Nc1ccc(F)cc1	inactive
COc1ccc(S(=O)(=O)N(C)C[C@@H]2Oc3ccc(NC(=O)Cc4cn(C)c5ccccc45)cc3C(=O)N([C@H](C)CO)C[C@H]2C)cc1	inactive
CCCCc1nn(-c2ccccc2C(F)(F)F)c(=O)n1Cc1ccc(-c2ccccc2S(=O)(=O)NC(=O)c2sccc2C)cc1	active
C[C@H]1CN([C@@H](C)CO)C(=O)c2cc(NC(=O)Nc3cccc4ccccc34)ccc2O[C@@H]1CN(C)C	inactive
C[C@@H]1CN([C@H](C)CO)C(=O)CCCn2cc(nn2)CO[C@H]1CN(C)C(=O)Nc1ccc(N2CCCCC2)cc1	inactive
COC(=O)c1c(NC(=S)Nc2ccc(S(=O)(=O)NC34CC5CC(CC(C5)C3)C4)cc2)sc2c1CCC2	inactive
Cc1noc(C)c1S(=O)(=O)Nc1ccc2c(c1)C(=O)N([C@H](C)CO)C[C@H](C)[C@H](CN(C)C(=O)CCC(F)(F)F)OCCCC[C@H](C)O2	active
COc1ccc(C#Cc2ccc3c(c2)[C@]2(C(=O)N3)[C@H](C(=O)N3CCCCCCC3)[C@H]3C(=O)O[C@H](c4ccccc4)[C@H](c4ccccc4)N3[C@@H]2c2ccc(O)cc2)cc1	inactive
COc1ccc(NC(=O)Nc2cccc3c2O[C@H](CN(C)S(=O)(=O)c2cccs2)[C@H](C)CN([C@@H](C)CO)C3=O)cc1	inactive
C[C@H](CO)N1C[C@H](C)[C@H](CN(C)C(=O)NC2CCCCC2)Oc2ccc(NC(=O)c3ccncc3)cc2CC1=O	inactive
Cc1ccc(NC(=O)c2ccc(NCc3cccnc3)c([N+](=O)[O-])c2)cc1	inactive
C[C@@H]1CN([C@H](C)CO)C(=O)CCCn2cc(nn2)CO[C@@H]1CN(C)Cc1ccc2cccnc2c1	inactive
C[C@@H]1CN([C@H](C)CO)C(=O)Cc2cc(NS(=O)(=O)c3cccs3)ccc2O[C@H]1CN(C)C(=O)Nc1ccc2c(c1)OCO2	inactive
C[C@H]1CCCCO[C@H](CN(C)C(=O)CCC(F)(F)F)[C@@H](C)CN([C@@H](C)CO)C(=O)c2cc(NC(=O)Cc3ccccc3)ccc2O1	inactive
